Laboratory results: PubChem BioAssay (NCI)
About 79,000 compounds went through this panel and 15% of them were active in at least one assay; those are over-represented in the sample as a whole. Values without a mark were called inactive. Calls of active or inactive are those of the source. Rule as the data show it: active = growth inhibition above about 70%; inactive = the rest.

How the values were obtained:
[1] = NCI Yeast Anticancer Drug Screen. Data for the rad50 strain (AID 155);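 also: 0% = growth of vehicle-only cultures of the same strain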; conditions: S. cerevisiae rad50 strain growth inhibition, stronger effect = higher value
In short: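 Genetically altered yeast (DNA repair pathway); compound treatment; growth inhibition vs vehicle ctrl.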

[2] = NCI Yeast Anticancer Drug Screen. Data for the mec2-1 strain (AID 157); conditions: S. cerevisiae mec2-1 strain, stronger effect = higher value
In short: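 Yeast mec2-1 mutant treated with compound. Readout: growth inhibition vs vehicle controls.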

[3] = NCI Yeast Anticancer Drug Screen. Data for the sgs1 mgt1 strain (AID 161);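 also: 0% = growth of cultures given vehicle only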; conditions: S. cerevisiae sgs1 mgt1 strain, stronger effect = higher value
In short: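 Genetically altered yeast, compound exposure, growth inhibition relative to vehicle.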

[4] = NCI Yeast Anticancer Drug Screen. Data for the cln2 rad14 strain (AID 165);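 also: 0% = growth equal to vehicle treated cultures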; conditions: S. cerevisiae cln2 rad14 strain, stronger effect = higher value
In short: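 cln2 rad14 yeast strain; compound exposure; growth inhibition read vs vehicle controls.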

[5] = NCI Yeast Anticancer Drug Screen. Data for the bub3 strain (AID 167); conditions: S. cerevisiae bub3 mutant strain, stronger effect = higher value
In short: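 Yeast carrying a defined mutation is treated with each compound, and growth is compared with that of vehicle-exposed cells to give inhibition.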

[6] = NCI Yeast Anticancer Drug Screen. Data for the mlh1 rad18 strain (AID 175); conditions: S. cerevisiae mlh1 rad18 strain growth inhibition, stronger effect = higher value
In short: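 Yeast w/ defined DNA-repair lesions; compound exposure; growth vs vehicle controls → % inhibition.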

[7] = at 5.0 µM (retest, dose inferred, filed as 0.5)
[8] = at 50.0 µM (retest, dose inferred, filed as 5.0)

SMILES | growth inhibition [1, 7] | growth inhibition [1, 8] | growth inhibition ([1]; at 50.0 µM) | growth inhibition [2, 7] | growth inhibition [2, 8] | growth inhibition ([2]; at 50.0 µM) | growth inhibition [3, 7] | growth inhibition [3, 8] | growth inhibition ([3]; at 50.0 µM) | growth inhibition [4, 7] | growth inhibition [4, 8] | growth inhibition ([4]; at 50.0 µM) | growth inhibition [5, 7] | growth inhibition [5, 8] | growth inhibition ([5]; at 50.0 µM) | growth inhibition [6, 7] | growth inhibition [6, 8] | growth inhibition ([6]; at 50.0 µM)
Oc1ccc([Te]CCNCC[Te]c2ccc(O)cc2)cc1 | 58% | 58% | 40.8% | 37% | 37% | 0.3% | 40% | 40% | 16.1% | 13% | 13% | 48.3% | 29% | 29% | 30.9% | 36% | 36% | 71.5% (active)
[Br][Hg][CH2]COC[CH2][Hg][Br] | 95% (active) | 99% (active) | 99.4% (active) | 98% (active) | 100% (active) | 99.6% (active) | 98% (active) | 51% | 99.5% (active) | 83% (active) | 99% (active) | 98.8% (active) | 96% (active) | 99% (active) | 99% (active) | 95% (active) | 99% (active) | 99.1% (active)
Cc1ccccc1C(=O)CN | -3% | -2% | 16.4% | 0% | -3% | -6% | -1% | 0% | -4.2% | -5% | -3% | 81.3% (active) | -2% | -9% | -13.1% | -1% | -3% | 12.9%
CCC(C)(c1ccc(O)cc1)c1ccc(O)cc1 | 13% | 98% (active) | 98.9% (active) | -5% | 99% (active) | 99.5% (active) | 3% | 98% (active) | 98.8% (active) | 21% | 98% (active) | 99% (active) | 43% | 99% (active) | 96.4% (active) | 14% | 99% (active) | 98.7% (active)
C/C(=N\Nc1ccccn1)C1CC[N-]C2C(O)CCCC12.C/C(=N\Nc1ccccn1)C1CC[N-]C2C(O)CCCC12.[Cu+2] (stereo not given) | 98% (active) | 98% (active) | 99% (active) | 99% (active) | 99% (active) | 99.5% (active) | 98% (active) | 99% (active) | 99.4% (active) | 98% (active) | 97% (active) | 98.9% (active) | 99% (active) | 98% (active) | 99% (active) | 99% (active) | 98% (active) | 99.3% (active)
CN(C)CCCNc1ccnc2c(COC(=O)N(CCCl)CCCl)ccc([N+](=O)[O-])c12 | 15% | 33% | 52.5% | 23% | 41% | 53.7% | 34% | 75% (active) | 74.2% (active) | 22% | 63% | 43.6% | 10% | 42% | 38.1% | 22% | 82% (active) | 84.7% (active)
Clc1ccc(-c2cc(=[N+]3CC[N+](=c4cc(-c5ccc(Cl)cc5)ss4)CC3)ss2)cc1 | 8% | 3% | 98.3% (active) | -158% | -3% | 98.2% (active) | 2% | 4% | 98.9% (active) | 5% | -9% | 95.7% (active) | 3% | -2% | 98% (active) | 7% | 4% | 98.5% (active)
c1ccc(C(C(=Nc2ccc(Cc3ccc(N=C(C(c4ccccc4)c4ccccc4)N4CC4)cc3)cc2)N2CC2)c2ccccc2)cc1 | 5% | 86% (active) | 85.6% (active) | 42% | 59% | 92.5% (active) | 5% | 70% (active) | 94.1% (active) | 8% | 62% | 77.2% (active) | 5% | 87% (active) | 85.8% (active) | 11% | 71% (active) | 91.7% (active)
CCN(CC)CC(=O)c1ccc2c(ccc3ccccc32)c1 | 15% | 98% (active) | 99.2% (active) | 26% | 100% (active) | 99.5% (active) | 6% | 99% (active) | 99.5% (active) | -1% | 97% (active) | 99.3% (active) | 8% | 99% (active) | 99.2% (active) | 43% | 99% (active) | 99.3% (active)
c1ccc([CH2][Pb]([c]2ccccc2)([c]2ccccc2)[c]2ccccc2)cc1 | 96% (active) | 96% (active) | 97.2% (active) | 97% (active) | 99% (active) | 99.2% (active) | 97% (active) | 98% (active) | 98.7% (active) | 95% (active) | 95% (active) | 98.5% (active) | 98% (active) | 97% (active) | 99% (active) | 97% (active) | 97% (active) | 99.2% (active)
